Assay results: PubChem BioAssay (NCATS)
Inconclusive results are not listed. Active and inactive are the calls of the source. Unless noted, the call rests on the fitted dose curve; in most records, active means well fitted curve in the direction sought with a large enough effect; inconclusive means small, poorly fitted or top-dose-only effect, or another doubt; inactive means no such curve, though single readings can be large; an effect the other way counts as inactive or inconclusive.

Tests used:
[1] = biological target: Glucocorticoid receptor (Homo sapiens) (UniProt P04150); assay: GR-GFP Redistribution (AID 450;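 active means compounds whose dose series gives a full or clear partial fitted curve of increased nuclear translocation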; further: potency means the concentration at half of the fitted maximal effect); details: U2OS GR-GFP nuclear translocation, laser cytometry, 2 h
[2] = biological target: Glucocorticoid receptor (Homo sapiens) (UniProt P04150); assay: GR-EFC Redistribution (AID 451; calls by dose curve; further: potency means the concentration at half of the fitted maximal effect); details: CHO-K1 GR-EFC translocation, beta-gal luminescence, 2 h
In short: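 CHO-K1 cells stably expressing nuclear-localized β-gal enzyme acceptor and GR fused C-terminally to the enzyme donor fragment; ligand-driven nuclear translocation restores β-gal by complementation. Compounds titrated up to 46 uM final, 2 h at 37 °C; luminescence read.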

[3] = biological target: Mitogen-activated protein kinase 10 (Mus musculus) (UniProt Q61831); assay: JNK3 AlphaScreen Assay (AID 530; active means well fitted curve in either direction with a large enough effect, not every such curve was filed as active;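 further: kinase came from lysate of stimulated human HepG2 cells; signal reports phosphorylation of biotinylated GST-cJun 1-79 at Ser73 with 10 µM ATP; on the % scale 0 is the no-effect control and ±100 the full control effect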); details: JNK3 lysate, c-Jun phosphorylation; series mostly up to 57.1 µM
In short: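 JNK3 came from HepG2 lysates pre-activated with IL-1beta and TNF-alpha and phosphorylated biotinylated GST-cJun (1-79) at 10 uM ATP, pH 7.6, room temperature. Compounds were titrated. AlphaScreen signal used anti-phospho-cJun (Ser73) antibody.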

[4] = biological target: 3',5'-cyclic-AMP phosphodiesterase 4B (Homo sapiens) (UniProt Q07343); assay: qHTS Assay for Inhibitors of PDE-IV (AID 607; active means well fitted activation curve with a large enough effect in the main read-out, with a control signal flat, not every such curve was filed as active; further: % of control where 0% means no effect); details: HEK293 ACTOne CNG channel cells, membrane potential fluorescence; series mostly up to 22.9 µM
In short: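 HEK293 ACTOne cells with CNG channel (1000/well), endogenous PDE4; membrane potential dye, compounds up to 22.9 uM final. Fluorescence Ex 535/Em 590; RO 20-1724 (100 uM final) as reference.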

[5] = Cell Viability - N2a (AID 540); details: N2a mouse neuroblastoma cell viability; at 92.2 µM (top of the series);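 further: cells exposed to compound for 40 h at 37 °C; plate controls were DMSO alone for no effect and tamoxifen control for full effect; nearly all actives have a fitted effect of over 45% in size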
In short: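 First, 1500 N2a cells per well incubate 5 hr at 37 °C; next, compounds are added and incubated 40 hr at 37 °C; finally CellTiter-Glo is added and luminescence read after 20 min, with AC50 derived by Hill modeling.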

[6] = Cell Viability - NIH 3T3 (AID 541); details: NIH 3T3 cell viability, qHTS; activity change, negative = cytotoxicity: at 92.2 µM (top of the series);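 further: cells exposed to compound for 40 hours; plate controls were DMSO alone for no effect and tamoxifen positive control for full effect; nearly all actives have a fitted effect of over 25% in size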
In short: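 AC50 values reflect concentration-dependent loss of intracellular ATP in NIH 3T3 cells after 40 hr treatment in complete culture medium, quantified by luciferase-based luminescence.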

[7] = Cell Viability - HUV-EC-C (AID 542); details: HUV-EC-C endothelial cell viability, qHTS; series mostly up to 92.2 µM;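 further: cells exposed to compound for 40 hours; on the % scale 0 is the no-effect control and ±100 the full control effect; nearly all actives have a fitted effect of over 35% in size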
In short: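 Decrease in cellular ATP, quantified by luciferase luminescence, reflects toxicity in normal human vascular endothelial HUV-EC-C cells given compound for 40 hr in complete culture medium. Values are AC50s from concentration-response curves.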

[8] = Cell Viability - H-4-II-E (AID 543); details: H-4-II-E rat hepatoma viability; series mostly up to 92.2 µM;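 further: cells exposed to compound for 40 hours; on the % scale 0 is the no-effect control and ±100 the full control effect; nearly all actives have a fitted effect of over 35% in size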
In short: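 Here, cytotoxicity is measured in the rat hepatoma line H-4-II-E as loss of intracellular ATP after 40 hr compound treatment, detected by luciferase luminescence.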

[9] = Cell Viability - SH-SY5Y (AID 544); details: SH-SY5Y neuroblastoma cell viability; series mostly up to 92.2 µM;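 further: cells exposed to compound for 40 hours; nearly all actives have a fitted effect of over 55% in size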
In short: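 Cytotoxicity is scored as a concentration-dependent fall in intracellular ATP in human SH-SY5Y cells treated 40 hr in complete culture medium. Potency is expressed as AC50 from a Hill equation fit.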

[10] = Cell Viability - Renal Proximal Tubule (AID 545); details: renal proximal tubule cells viability, primary cells of rat origin; at 91.7 µM (top of the series);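 further: cells exposed to compound for 40 hours; nearly all actives have a fitted effect of over 40% in size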
In short: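 Primary rat renal proximal tubule cells (1000/well) were treated with compounds for 40 hr at 37 °C in complete medium. Intracellular ATP was measured by CellTiter-Glo luminescence, and AC50 values came from Hill-equation fits of concentration-response data.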

[11] = Cell Viability - Mesenchymal (AID 546); details: mesenchymal cells viability, qHTS; series mostly up to 91.7 µM;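 further: cells exposed to compound for 40 hours before reading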
In short: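 Normal human renal glomerulus-derived kidney mesenchymal cells, 1000 per well in complete medium, were treated with compounds for 40 hr at 37 °C. Viability was read as intracellular ATP by CellTiter-Glo luminescence; AC50 values came from Hill-equation fits of qHTS concentration-response data.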

[12] = Cellular Toxicity (caspase-3) HepG2 (AID 654); details: HepG2 caspase-3 activation, luminescence, 0% = DMSO only, 100% = tamoxifen; series mostly up to 92.2 µM;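 further: cells exposed to compound for 16 hours before reading; 0% = DMSO alone and 100% = caspase signal from 100 µM tamoxifen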
In short: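 qHTS, HepG2, 1500 cells/well, complete medium; cpd 16 h 37 °C; Caspase-Glo 3/7, 20 min RT; lum. Norm: DMSO vs 100 uM tamoxifen; AC50 Hill fit.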

[13] = Cellular Toxicity (caspase-3) Jurkat (AID 655); details: Jurkat caspase-3 activation, luminescence; series mostly up to 92.2 µM;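 further: cells exposed to compound for 16 h at 37 °C before reading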
In short: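 Jurkat cells (5000/well) in complete medium were treated with compounds for 16 hr at 37 °C, then Caspase-Glo 3/7 luminescence was read after 20 min at room temperature. Data normalized to DMSO (basal) and 100 uM tamoxifen (100%); AC50 from Hill fit.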

[14] = Cellular Toxicity (caspase-3) HUV-EC-C (AID 656); details: HUV-EC-C cells, caspase-3 activation (apoptosis), vehicle = 0, 100 µM tamoxifen = 100%; series mostly up to 92.2 µM
In short: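 HUV-EC-C endothelial cells, 1000/well, were pre-incubated 5 hr at 37°C, then exposed to compounds for 16 hr at 37°C. Caspase-Glo 3/7 luminescence was read after 20 min at room temperature. AC50 came from Hill fits, normalized to DMSO and 100 uM tamoxifen.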

[15] = Cellular Toxicity (caspase-3) SHSY5Y (AID 657); details: SH-SY5Y caspase-3 activation; series mostly up to 91.7 µM
In short: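 SH-SY5Y human neuroblastoma cells (1500/well) were treated with compounds for 16 h at 37 °C, then Caspase-Glo 3/7 luminescence was read after 1 h at room temperature. Data normalized to DMSO and 10 uM staurosporine; AC50 from Hill fits.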

[16] = Cellular Toxicity (caspase-3) BJ (AID 658); details: BJ fibroblasts, luminescence; Potency: caspase-3 activation; series mostly up to 91.7 µM
In short: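 Luminescent aminoluciferin-substrate cleavage reports caspase 3/7 activity in normal human BJ fibroblasts after 16 hr compound exposure at 37 °C. Normalized to DMSO (basal) and 10 uM staurosporine (100%); AC50 from Hill fit of concentration-response.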

[17] = Cellular Toxicity (caspase-3) MRC-5 (AID 659); details: MRC-5 cells, luminescence, normalized: DMSO 0%, 10 µM staurosporine 100%; series mostly up to 91.7 µM
In short: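 Luminescence from caspase-cleaved aminoluciferin substrate (Caspase-Glo 3/7, 1 hr RT) reports caspase 3/7 activity in MRC-5 lung fibroblasts after 16 hr compound exposure. Normalized to DMSO basal and 10 uM staurosporine as 100%; AC50 from Hill fits.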

[18] = Cellular Toxicity (caspase-3) Mesangial (AID 660); details: mesangial cells, normalized: DMSO 0%, 100 µM tamoxifen 100%; series mostly up to 91.7 µM;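 further: combined caspase 3 and 7 activity read by Caspase-Glo luminescence; cells exposed to compound for 16 h before the caspase read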
In short: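 Concentration-response qHTS: compound-induced rise in caspase 3/7 luminescence in human mesangial cells after 16 h, normalized to DMSO and 100 uM tamoxifen controls.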

[19] = Cellular Toxicity (caspase-3) SK-N-SH (AID 661); details: SK-N-SH caspase-3 activation, qHTS; caspase-3 activation: at 91.7 µM (top of the series), DMSO as zero, staurosporine as full
In short: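 Caspase 3/7 activation is measured as a luminescence increase from aminoluciferin released by substrate cleavage in SK-N-SH cells after 16 hr compound treatment; values are AC50 from concentration-response curves.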

[20] = Cellular Toxicity (caspase-3) H-4-II-E (AID 663); details: H-4-II-E rat hepatoma, scaled: DMSO 0%, 100 µM tamoxifen 100%; series mostly up to 92.2 µM;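 further: cells exposed to compound for 16 hr before readout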
In short: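 Luminescence from caspase-cleaved aminoluciferin substrate, read 20 min after reagent addition, reports caspase 3/7 activation in rat H-4-II-E cells after 16 hr compound exposure. Normalized to DMSO (basal) and 100 uM tamoxifen (100%); AC50 from Hill fits.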

Sequence of Glucocorticoid receptor (Homo sapiens) (P04150 whole entry, looked up, the tested form may be a part): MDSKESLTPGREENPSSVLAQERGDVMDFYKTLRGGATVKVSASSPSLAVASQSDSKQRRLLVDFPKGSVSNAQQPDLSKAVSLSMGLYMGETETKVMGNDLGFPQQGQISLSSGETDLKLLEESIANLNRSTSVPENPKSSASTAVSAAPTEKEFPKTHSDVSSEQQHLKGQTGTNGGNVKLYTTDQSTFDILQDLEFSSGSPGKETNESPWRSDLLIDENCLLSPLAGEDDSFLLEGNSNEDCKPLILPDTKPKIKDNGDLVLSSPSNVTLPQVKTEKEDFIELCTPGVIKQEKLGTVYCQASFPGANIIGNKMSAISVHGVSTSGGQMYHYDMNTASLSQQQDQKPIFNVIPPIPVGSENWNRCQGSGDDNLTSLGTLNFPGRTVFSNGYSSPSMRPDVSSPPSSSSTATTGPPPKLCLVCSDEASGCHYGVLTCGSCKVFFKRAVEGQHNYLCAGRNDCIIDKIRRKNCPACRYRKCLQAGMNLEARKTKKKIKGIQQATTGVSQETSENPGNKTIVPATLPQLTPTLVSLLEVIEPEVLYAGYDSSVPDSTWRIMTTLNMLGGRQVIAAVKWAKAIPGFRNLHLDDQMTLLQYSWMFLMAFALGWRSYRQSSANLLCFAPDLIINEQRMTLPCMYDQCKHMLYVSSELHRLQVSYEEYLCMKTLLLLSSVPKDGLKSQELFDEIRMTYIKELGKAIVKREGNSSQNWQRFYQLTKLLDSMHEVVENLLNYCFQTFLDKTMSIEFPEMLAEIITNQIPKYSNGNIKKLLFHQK
Sequence of 3',5'-cyclic-AMP phosphodiesterase 4B (Homo sapiens) (Q07343 whole entry, looked up): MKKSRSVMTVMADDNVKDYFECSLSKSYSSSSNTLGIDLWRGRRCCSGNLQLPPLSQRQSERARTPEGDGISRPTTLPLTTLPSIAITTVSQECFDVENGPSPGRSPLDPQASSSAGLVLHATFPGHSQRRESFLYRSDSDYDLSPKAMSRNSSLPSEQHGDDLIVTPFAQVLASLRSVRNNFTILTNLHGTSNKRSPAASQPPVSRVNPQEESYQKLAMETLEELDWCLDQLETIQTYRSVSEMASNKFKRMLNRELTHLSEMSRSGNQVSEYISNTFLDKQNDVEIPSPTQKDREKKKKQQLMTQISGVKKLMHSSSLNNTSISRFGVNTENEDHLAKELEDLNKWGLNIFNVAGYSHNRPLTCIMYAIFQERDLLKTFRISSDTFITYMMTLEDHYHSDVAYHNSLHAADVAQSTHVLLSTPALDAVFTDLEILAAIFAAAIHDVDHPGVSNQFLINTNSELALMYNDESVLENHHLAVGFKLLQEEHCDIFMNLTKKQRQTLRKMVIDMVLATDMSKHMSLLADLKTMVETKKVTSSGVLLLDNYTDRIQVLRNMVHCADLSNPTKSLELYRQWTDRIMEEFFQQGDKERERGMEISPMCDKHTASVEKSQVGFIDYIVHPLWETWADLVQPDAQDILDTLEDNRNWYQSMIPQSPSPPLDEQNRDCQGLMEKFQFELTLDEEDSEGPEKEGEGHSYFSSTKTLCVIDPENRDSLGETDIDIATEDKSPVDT

C[C@@](Cc1ccc(O)c(O)c1)(NN)C(=O)O
inactive: Potency [1] > 46 µM | Potency [2] > 46 µM

Cn1nnnc1SCC1=C(C(=O)O)N2C(=O)[C@@H](NC(=O)[C@H](O)c3ccccc3)[C@H]2SC1
inactive: Potency [1] > 20.6 µM

COc1ccc(C[C@H](C)NC[C@@H](O)c2ccc(O)c(NC=O)c2)cc1
inactive: Potency [1] > 46 µM | Potency [2] > 46 µM | outcome [3]

CCCCC(=O)O[C@H]1CC[C@H]2[C@@H]3CCc4cc(O)ccc4[C@H]3CC[C@]12C
inactive: Potency [1] > 20.6 µM

O=P(O)(O)OP(=O)(O)O
inactive: Potency [1] > 46 µM | Potency [2] > 9.22 µM | activity change, negative = inhibition [3] 0.801% [at 11.4 µM] | outcome [4]

O=C(O)CCC(=O)c1ccc(-c2ccccc2)cc1
inactive: Potency [1] > 20.6 µM | Potency [2] > 20.6 µM | outcome [3] | outcome [4]

Cc1cc(-c2ccc(N=Nc3ccc4c(S(=O)(=O)O)cc(S(=O)(=O)O)c(N)c4c3O)c(C)c2)ccc1N=Nc1ccc2c(S(=O)(=O)O)cc(S(=O)(=O)O)c(N)c2c1O
inactive: Potency [1] > 46 µM | Potency [2] > 46 µM

Cc1cccc(C)c1NC(=O)C1CCCCN1C (stereo not given)
inactive: Potency [1] > 20.6 µM

Cc1cc(C)c(NC(=O)C[C@H](CC(=O)O)c2cccc3ccccc23)c(C(=O)N2CCC3(CCCC3)CC2)c1
inactive: Potency [1] > 46 µM | Potency [2] > 46 µM | outcome [3] | outcome [4]

NCCN
inactive: outcome [3] | activity change, negative = cytotoxicity [5] 5.1% | activity change, negative = cytotoxicity [6] -4.12% | Potency [7] | Potency [8] | Potency [9] | activity change, negative = cytotoxicity [10] 7.8% | outcome [11] | outcome [12] | Potency [13] | outcome [14] | Potency [15] | Potency [16] | outcome [17] | outcome [18] | Potency [19] | outcome [20]

CN1CCc2c(c3ccccc3n2Cc2ccccc2)C1
inactive: outcome [3]

O=C(O)Cc1cc(I)c(Oc2ccc(O)c(I)c2)c(I)c1
inactive: Potency [1] > 20.6 µM | Potency [2] > 20.6 µM | outcome [3] | outcome [4]

O=C(O)Cc1nn(Cc2ccc(Br)cc2F)c(=O)c2ccccc12
inactive: outcome [3]

O=C1NCCN1c1ncc([N+](=O)[O-])s1
inactive: Potency [1] > 20.6 µM | Potency [2] > 20.6 µM | outcome [3] | outcome [4]

O=C(O)c1ccc(OCCn2ccnc2)cc1
inactive: Potency [1] > 20.6 µM

ClC(Cl)Cl
inactive: outcome [3] | activity change, negative = cytotoxicity [5] -12.8% | activity change, negative = cytotoxicity [6] -17.2% | Potency [7] | Potency [8] | Potency [9] | activity change, negative = cytotoxicity [10] -11.2% | outcome [11] | outcome [12] | Potency [13] | outcome [14] | Potency [15] | Potency [16] | outcome [17] | outcome [18] | Potency [19] | outcome [20]

CC1(C)S[C@@H]2[C@H](NC(=O)C3(N)CCCCC3)C(=O)N2[C@H]1C(=O)O
inactive: Potency [1] > 20.6 µM | Potency [2] > 20.6 µM | outcome [3] | outcome [4]

CCCOc1cc(N)ccc1C(=O)OCCN(CC)CC
inactive: Potency [1] > 20.6 µM | Potency [2] > 20.6 µM | outcome [3] | outcome [4]
